This is an account of results in PubChem BioAssay.

Test [1] has as its target Tumor necrosis factor receptor superfamily member 10B (Homo sapiens) (UniProt O14763). As to the kind of experiment: viability loss of caspase-8 NB7 cells with TRAIL – with/without TRAIL, luminescence panel, confirmation (AID 651596). The note with it: NB7 neuroblastoma + caspase-8, TRAIL sensitization, NB7 Caspase-8, with TRAIL, mean of runs, at 10 µM, stronger effect = higher value.

Assay in test [2]: as above
The note with it: NB7 neuroblastoma + caspase-8, without TRAIL, NB7 Caspase-8, without TRAIL, mean of runs, at 10 µM.

Sequence of Tumor necrosis factor receptor superfamily member 10B (Homo sapiens) (O14763 whole entry, looked up): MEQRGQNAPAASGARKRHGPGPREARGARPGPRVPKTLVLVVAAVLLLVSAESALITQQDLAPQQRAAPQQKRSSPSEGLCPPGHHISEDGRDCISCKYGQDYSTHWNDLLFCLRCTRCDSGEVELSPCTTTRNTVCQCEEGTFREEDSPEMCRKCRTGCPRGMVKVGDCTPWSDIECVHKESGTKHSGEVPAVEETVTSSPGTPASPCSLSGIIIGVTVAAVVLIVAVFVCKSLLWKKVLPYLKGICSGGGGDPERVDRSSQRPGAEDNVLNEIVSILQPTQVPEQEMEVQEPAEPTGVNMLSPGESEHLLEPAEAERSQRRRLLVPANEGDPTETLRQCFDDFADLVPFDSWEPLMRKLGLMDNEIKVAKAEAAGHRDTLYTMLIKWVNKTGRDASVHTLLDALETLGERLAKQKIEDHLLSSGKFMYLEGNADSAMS

As to `CC(=O)Oc1ccccc1C(=O)C=Cc1cccc([N+](=O)[O-])c1`, the activity came out at 36.3% in test [1] and 76.7% in test [2].
Taken in the same sequence, the figures for `COc1cccc(C(=O)/C=C2\Sc3ccccc3N2C)c1` were 56.7% and 29.4%.
In the same order, the values of `N/C(=N\OC(=O)c1ccc(Cl)cc1)c1ccn[nH]1` are 94.7% and 91%.
For the compound `COc1ccc(-c2cn3ccccc3n2)cc1`, the activity in test [1] worked out at 88%; in test [2], 87.1%.
In the same order, the values of `O=C(Nc1ccc2c(c1)CCC2)c1ccccc1F` are 30.3% and 36.4%.
Consider `Nc1c(-c2ccccc2)cnn1-c1ccccc1`, for which the activity in test [1] worked out at 44.6%; in test [2] it was 40.4%.
In the same order, the values of `c1ccc(/N=C2\N=C(Nc3ccccn3)c3ccccc32)nc1` are 40% and 48.8%.
Consider `COc1ccc(C2C(C(=O)N3CCC(C)CC3)c3ccccc3C(=O)N2C)cc1` (centres undefined), for which the activity is 67.2% in test [1] and 68.5% in test [2].
Taken in the same sequence, the figures for `Cc1nnc(NC(=O)c2ccc(S(=O)(=O)C(F)F)cc2)s1` were 43.1% and 42.9%.
For `Cc1ccc(-c2cc(C(=O)N3CCOCC3)no2)cc1`, the activity in test [1] is 69.7%; in test [2] it was 65.2%.
As to `COc1ccccc1N1CCN(c2ccc(-c3ccccc3)nn2)CC1`, the activity came to 80.9% in test [1] and 86.2% in test [2].
With `CC(C)NC(=O)c1ccc2c3n(nc2c1)-c1ccccc1CO3`, the activity turned out to be 95.8% in test [1] and 95.5% in test [2].
In the same order, the values of `COc1ccc(C2C(C(=O)N3CCN(c4ccccc4)CC3)c3ccccc3C(=O)N2C)cc1` (centres undefined) are 69.5% and 66.3%.
Regarding `COc1ccc(Oc2c(Cl)cnn(-c3ccccc3)c2=O)cc1`, the activity is 98.4% in test [1] and 94.4% in test [2].
Consider `Nc1nn2cc(-c3ccc(Br)cc3)nc2c2ccccc12`, for which the activity in test [1] amounted to 53.9%; in test [2] it was 47.2%.
In the same order, the values of `COc1cccc2cc(-c3nc4ccccc4[nH]3)c(=O)oc12` are 64.5% and 61.1%.
In the same order, the values of `Nc1nc(CCl)nc(Nc2ccc3ccccc3c2)n1` are 99.1% and 97.8%.
Taken in the same sequence, the figures for `Cc1ccc(Cn2ncc(Cl)c(Cl)c2=O)cc1` were 97.2% and 99.3%.
In the case of `O=C(CSC(=S)N1CCCCC1)c1ccccc1`, the activity in test [1] came out at 50.8%; in test [2] it was 35.2%.
As to `COc1ccc(/C=C\c2nc(=O)c3ccccc3o2)cc1`, the results for the activity in test [1] and in test [2] were 72% and 69.6%, respectively.
Taken in the same sequence, the figures for `CC(C)(C)c1ccc(-c2cn(-c3ccc(Br)cc3)c3[n+]2CCCS3)cc1` were 71.9% and 55.1%.
On to `COc1ccccc1C=C1CCc2ccccc2C1=O`, for which the activity in test [1] was 78.4%; in test [2], 74.3%.
Taken in the same sequence, the figures for `CCCc1ccc(-c2cc(C(=O)N/N=C/c3ccc([N+](=O)[O-])o3)c3ccccc3n2)cc1` were 91.6% and 93.3%.
Taken in the same sequence, the figures for `COc1cccc(NC(=O)n2ncc3c(C)cccc32)c1` were 67.7% and 64.3%.
In the same order, the values of `CCOC(=O)c1sc(NC(=O)c2ccccc2OC)nc1C` are 26.1% and 31.9%.
For `Cc1cnc(NC(=O)c2ccc(OCC3CCCO3)cc2)s1` (centres undefined), the values for the activity in test [1] and in test [2] were 93.3% and 94.7%, respectively.
As for `CC(C)(C)C(=O)N1CCc2cc(-c3csc(N)n3)ccc21`, the results for the activity in test [1] and in test [2] were 91.8% and 88.1%, respectively.
In the same order, the values of `CC(C)(C)OC(=O)NCCCC[C@H](NC(=O)c1[nH]cnc1C(=O)Nc1ccccc1)C(=O)OC(C)(C)C` are 74.2% and 58.6%.
Take `Cc1ccc(CN2[C@@H](Cc3ccccc3)C(=O)CS2(=O)=O)cc1`: the activity in test [1] came to 81%; in test [2], 60.2%.
In the same order, the values of `C=CCn1c(C)cc(C(=O)CN2C(=O)c3ccccc3C2=O)c1C` are 60.2% and 57.3%.
Taken in the same sequence, the figures for `Nc1ccc(C(=O)NN2C(=O)[C@H](Cl)C2c2ccc(Cl)cc2)cc1` (some centres undefined) were 99.3% and 99.5%.
With `COc1ccc(/C=C2/Sc3ccc(C(=O)NCCN4CCCCCC4)cc3NC2=O)cc1`, the activity in test [1] was determined as 67.8%; in test [2], 94.7%.
In the same order, the values of `Cc1cccc(NC2=NC(C)(C)N=C(N)N2)c1` are 82.5% and 83.2%.
`O=C(Nc1cc(C(F)(F)F)cc(C(F)(F)F)c1)Nc1cnn(-c2ccc([N+](=O)[O-])cc2)c1C(F)(F)F`: the activity came out at 74.2% in test [1] and 63% in test [2].
Take `O=C(CSc1nnc(NC(=O)c2ccccc2)s1)NCc1ccco1`: the figures for the activity in test [1] and in test [2] were 64.5% and 73.1%, respectively.
In the same order, the values of `CC(C)c1ccc(NC(=O)CSc2ncccc2C(=O)Oc2cccc([N+](=O)[O-])c2)cc1` are 68.1% and 61.5%.
For the compound `O=S(=O)(c1ccccc1)c1nnn2c1nc(NC1CCN(Cc3ccccc3)CC1)c1ccccc12`, the figures for the activity in test [1] and in test [2] were 97.9% and 48.9%, respectively.
For `CCOc1ccc(-c2cc(C(=O)N/N=C(\C)c3cccnc3)c3ccccc3n2)cc1`, the figures for the activity in test [1] and in test [2] were 74% and 69.6%, respectively.
`Cc1ccc(NC(=O)COc2ccccc2[N+](=O)[O-])nc1`: the activity in test [1] was found to be 60.5%; in test [2], 62.8%.
Regarding `COc1ccc2nc(-c3ccccc3)[nH]c2c1`, the activity stood at 57.3% in test [1] and 65.5% in test [2].
Taken in the same sequence, the figures for `Nc1c(C(=O)N2CCOCC2)sc2nc3c(cc12)CCCC3` were 67.5% and 63.5%.
As for `CC1=NN(c2nc(N)nc(/C(C#N)=C/c3ccc([N+](=O)[O-])o3)n2)C(C)(C)C1`, the activity in test [1] came out at 58.1%; in test [2], 98.6%.
Taken in the same sequence, the figures for `CCOC(=O)c1sc2nc(-c3cccnc3)ccc2c1N` were 56% and 49.2%.
For `O=C(C[C@H]1C/C=C\C[C@H](NC(=O)OCC2c3ccccc3-c3ccccc32)C(=O)OC[C@H](Cc2ccccc2)NC1=O)N[C@H](CO)Cc1ccccc1`, the figures for the activity in test [1] and in test [2] were 11.8% and -2.65%, respectively.
Taken in the same sequence, the figures for `CCOC(=O)c1ccc(NC(=O)c2nc[nH]c2C(=O)NCCNC(=O)c2[nH]cnc2C(=O)Nc2ccc(C(=O)OCC)cc2)cc1` were 99.4% and 99.5%.
Taken in the same sequence, the figures for `CCOc1ccccc1NC(=O)c1nc(S(=O)(=O)Cc2cccc(C)c2)ncc1Cl` were 84.6% and 97.2%.
In the same order, the values of `CN1CCN(Cc2nc3ccccc3c(=O)n2Cc2nc(-c3ccc4ccccc4c3)cs2)CC1` are 67.3% and 91.5%.
For `O=C(CC1SC(=O)N(Cc2cccc3ccccc23)C1=O)Nc1nccs1` (centres undefined), the activity is 33% in test [1] and 74.3% in test [2].
In the same order, the values of `CC(C)c1ccc(/C=N/NC(=O)c2ccccn2)cc1` are 86.9% and 76.6%.
In the same order, the values of `COc1ccccc1-c1cc2nc(-c3ccccc3)cc(N3CCN(C(=O)c4ccco4)CC3)n2n1` are 81.9% and 66%.
Turning to `Cc1ccc(-c2cn3c(=O)cc(C)[nH]c3n2)cc1`, the activity was 80.5% in test [1] and 79.5% in test [2].
In the same order, the values of `CCCc1ccc(C(=O)NC(=O)c2ccccc2O)cc1` are 78.6% and 75.5%.
With `CN(C(=S)NC(=O)c1ccc(Cl)cc1)C1CCCCC1`, the values for the activity in test [1] and in test [2] were 40.6% and 60%, respectively.
In the same order, the values of `Cc1cc(NCCCn2ccnc2)n2ncc(-c3ccc(Cl)cc3)c2n1` are 45.8% and 48.5%.
Take `COc1oc(C(=O)NC2CCCCC2)c(-c2ccc(Cl)cc2)c1S(=O)(=O)c1ccccc1`: the activity turned out to be 97.8% in test [1] and 96.8% in test [2].
As for `O=C(Nc1ccc2c(c1)OCO2)c1ccc(Cl)cc1Cl`, the activity in test [1] was determined as 72.1%; in test [2], 67.6%.
As for `COc1ccc(Cn2c(SCc3ccccc3C)nc3cc(OC)c(OC)cc3c2=N)cc1`, the values for the activity in test [1] and in test [2] were 72.7% and 90.9%, respectively.
In the same order, the values of `Fc1cccc(/C=N/Nc2nncc3ccccc23)c1` are 79.5% and 78.8%.
Consider `Cc1ccc(CNc2nc3ccccc3n2C)cc1`, for which the activity was determined as 59.8% in test [1] and 53.8% in test [2].
Taken in the same sequence, the figures for `O=C(/C=C/c1cccs1)N1CCc2ccccc21` were 59.8% and 55.5%.
In the same order, the values of `O=C(Nc1ccc(-c2nc3ccccc3[nH]2)cc1)C1CCCO1` (centres undefined) are 79.5% and 71%.
With `COc1ccc(NC(=O)N2CCc3ccccc32)cc1`, the activity in test [1] came to 64.4%; in test [2] it was 64%.
